This passage reports viability and Potency results from PubChem BioAssay (NCATS).

One may read the viability as a read-out of living cells in per cent, often relative to untreated cells.

Assay [1] in a line: BET inhibitor-based combinations targeting novel dependencies in MECOM-rearranged (r) AML: SET-2 cell line (AID 2202231).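 For viability: plate controls were DMSO treated cells for no effect and wells without cells for full effect.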 Note: nearly all actives have a fitted effect of over 35% in size. Note: potency is the fitted concentration of half-maximal effect. The settings on record: SET-2 AML cells viability, CellTiter-Glo luminescence, 48 h; viability: active compounds read low, concentration not given here. In outline:
(§1)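 A 48 hr incubation preceded viability reading by CellTiter-Glo, with 15 min room-temperature development. Dose series had 11 points; normalization used DMSO and empty wells; AUC was computed and mean-centered per line as Z-AUC.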
(In general: ATP-based viability assays read luminescence as a measure of living cells.)

Assay [2] has as its target Aldehyde dehydrogenase 1A1 (Homo sapiens) (UniProt P00352). Description: qHTS for Inhibitors of the Aldehyde Dehydrogenase Family (ALDH1A1) Confirmatory screens (AID 2061316). Note: potency is the fitted concentration of half-maximal effect; nearly all actives have a fitted effect of over 65% in size. On the technique in general: In qHTS, concentration-response curves come from the screen itself.
A short description of assay [3]: BET inhibitor-based combinations targeting novel dependencies in MECOM-rearranged (r) AML: OCI-AML3 cell line (AID 2202232). Note: potency is the fitted concentration of half-maximal effect; nearly all actives have a fitted effect of over 35% in size. The settings on record: Potency: OCI-AML3 viability. In outline:
as §1

Assay [4] is described as follows: BET inhibitor-based combinations targeting novel dependencies in MECOM-rearranged (r) AML: MV-4-11 cell line (AID 2202233). Note: potency is the fitted concentration of half-maximal effect; nearly all actives have a fitted effect of over 45% in size. In outline: (§2)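 Each compound is tested in an 11-point concentration series against 500 seeded cells/well for 48 hr. The luminescent viability signal is normalized to DMSO and blank wells, then reduced to AUC and a cell-line-centred Z-AUC.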

A short description of assay [5]: BET inhibitor-based combinations targeting novel dependencies in MECOM-rearranged (r) AML: HNT-34 cell line (AID 2202234). Note: potency is the fitted concentration of half-maximal effect; nearly all actives have a fitted effect of over 35% in size. In outline: as §2
A short description of assay [6]: BET inhibitor-based combinations targeting novel dependencies in MECOM-rearranged (r) AML: UCSD-AML1 cell line (AID 2202235). Note: potency is the fitted concentration of half-maximal effect; nearly all actives have a fitted effect of over 40% in size. In outline: as §2
The target in assay [7] is Retinaldehyde dehydrogenase 3 (Homo sapiens) (UniProt P47895). Kind of assay: qHTS for Inhibitors of the Aldehyde Dehydrogenase Family (ALDH1A3) Primary screen (AID 2061315).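 Note: plate controls were DMSO vehicle for no effect and reference inhibitor for full effect.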

Molecules are shown by their SMILES. Results filed as inconclusive are left out. Values without a mark were called inactive. Activity calls are given as the source filed them. Calls come from the whole dose curve; as a rule, active = well fitted inhibition curve with a large enough effect; inconclusive = small, poorly fitted or top-dose-only effect; inactive = no such curve, though single readings can be large or run the other way.

As to `O=C(NOCCO)c1cc(CN2OCCCC2=O)c(F)c(F)c1Nc1ccc(I)cc1F`, the viability in assay [1] was 70.8%.
For the molecule `COc1ccc2c(c1)CCc1sc(NC(=O)c3ccc(Br)cc3)nc1-2`, the Potency in assay [2] is 10.2 µM (active).
As to `N#Cc1cc2cc(CN3CCC(Nc4ncnc5sc(CC(F)(F)F)cc45)CC3)c(O)cc2n1Cc1cn[nH]c1`, the Potency is 23.5 µM (active) in assay [1], 18.6 µM (active) in assay [3], 5.9 µM (active) in assay [4] and 23.5 µM (active) in assay [5].
Take `CC1(C)C(N(O)C(=O)Nc2ccc(Cl)cc2)N(c2ccc(Cl)cc2)C(=O)N1CC(=O)N/N=C/C=C/c1ccc([N+](=O)[O-])o1` (stereo not drawn): the Potency in assay [1] is 20.9 µM (active); in assay [3] it was 3.32 µM (active); in assay [4], 4.68 µM (active); in assay [5], 13.2 µM (active).
Consider `C=C1C(=O)O[C@H]2C[C@H](C)C(/C=C/C(C)=O)=CC[C@H]12`, for which the Potency is 4.68 µM (active) in assay [1]; 1.18 µM (active) in assay [3]; 1.86 µM (active) in assay [4]; 3.32 µM (active) in assay [5]; 2.09 µM (active) in assay [6].
Consider `C=C1/C(=C/C=C2\CCCC3(C)[C@@H]([C@H](C)/C=C/C=C/C(O)(CC)CC)CC[C@@H]23)C[C@@H](O)C[C@@H]1O` (stereo partly drawn), for which the viability in assay [1] was 89.5%. For the same molecule, the Potency is 16.6 µM (active) in assay [3] and 5.25 µM (active) in assay [4].
In the case of `Nc1nccn2c(C3CCC(C(=O)O)CC3)nc(-c3cc4cccc(Cl)c4[nH]3)c12` (stereo not drawn), the Potency result in assay [7] was “inactive”. The Potency is 7.42 µM (active) in assay [1]; 4.68 µM (active) in assay [3]; 2.35 µM (active) in assay [4]; 1.48 µM (active) in assay [5]; 1.05 µM (active) in assay [6].
As for `Cc1cc(C(=O)NOCCO)c(Nc2ccc(I)cc2F)n(C)c1=O`, the viability in assay [1] is 96.3%. The Potency is 0.0059 µM (active) in assay [3], 0.0295 µM (active) in assay [4] and 0.0468 µM (active) in assay [5].
